Results published in PubChem BioAssay.
Activity calls are given as the source filed them.

Key:
[1] = compounds binding Alexa647 anti-His antibody – biochemical, small-molecule microarray, 635 nm fluorescence, artefact control for SMM control protein annotation, primary screen (AID 1128); conditions: higher = more signal;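 also: score merges feature fluorescence with signal-to-noise for each printed compound spot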
[2] = system: Human papillomavirus type 1a E7 protein (residues 1-88); test: HPV1a E7 small-molecule binders, primary screen, biochemical, small-molecule microarray, residues 1-88, 635 nm (AID 1129); conditions: small-molecule microarray binding, fluorescence 635 nm; higher = more signal
[3] = target: Focal adhesion kinase 1 (Homo sapiens) (UniProt Q05397); test: PTK2 protein binding on printed compound slides – biochemical, small-molecule microarray, 635/667 nm fluorescence, BSA, DTT, primary screen (AID 1130); conditions: 635 nm fluorescence, higher = more signal;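 also: composite of spot emission at 667 nm and signal to noise over triplicate slides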
[4] = system: Fibrinogen (Alexa647-labelled); test: Alexa647-fibrinogen binding to printed small molecules – biochemical, small-molecule microarray, 635/667 nm fluorescence, artefact control for SMM control-protein annotation, profiling panel (AID 1131); conditions: fibrinogen-A647 binding fluorescence, higher = more signal;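 also: z-score merges 667 nm fluorescence with per-spot signal-to-noise over triplicate slides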
[5] = target: Follistatin (Homo sapiens) (UniProt P19883); test: FST protein binding to printed compounds – biochemical, small-molecule microarray, 635/667 nm fluorescence, primary screen (AID 1132); conditions: 635 nm fluorescence, higher = more signal
[6] = target: Fibroblast growth factor 2 (Homo sapiens) (UniProt P09038); test: basic fibroblast growth factor binding to printed compounds – biochemical, small-molecule microarray, 635/667 nm fluorescence, primary screen (AID 1133); conditions: FGF2, fluorescence 635/667, higher = more signal
[7] = JC-1 mitochondrial potential readout, lung cancer cells – cell-based, A549, JC-1 fluorescence, basal, 24 h, 100 nL, profiling panel (AID 1138); conditions: higher = more signal;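 also: A549 lung adenocarcinoma cells under basal conditions with no added stimulus; test concentration not given here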
Lefty1 = Lefty1 protein binding to printed compounds – biochemical, small-molecule microarray, 635/667 nm fluorescence, primary screen (AID 1139); conditions: fluorescence 635/667, higher = more signal
[8] = system: wheat germ agglutinin (Triticum aestivum), Alexa647-labelled; test: Alexa647-WGA lectin binding to printed small molecules – biochemical, small-molecule microarray, 635/667 nm fluorescence, artefact control for SMM control-protein annotation, profiling panel (AID 1140); conditions: WGA-A647 binding, 635 nm fluorescence, higher = more signal;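 also: score merges 667 nm feature emission with signal to noise over triplicate slides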
[9] = target: Luciferin 4-monooxygenase (Photinus pyralis) (UniProt P08659); test: inhibition of purified Photinus pyralis luciferase – biochemical, luminescence, purified enzyme, 2006 set, primary screen (AID 1141); conditions: purified firefly luciferase, SteadyGlo luminescence, 30 min; higher = more signal, called active from +8 up or from −8 down;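 also: cell-free assay with purified firefly luciferase at 100 ng per well in PBS; test concentration not given here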
Chain of Luciferin 4-monooxygenase (Photinus pyralis) (P08659 whole entry, looked up): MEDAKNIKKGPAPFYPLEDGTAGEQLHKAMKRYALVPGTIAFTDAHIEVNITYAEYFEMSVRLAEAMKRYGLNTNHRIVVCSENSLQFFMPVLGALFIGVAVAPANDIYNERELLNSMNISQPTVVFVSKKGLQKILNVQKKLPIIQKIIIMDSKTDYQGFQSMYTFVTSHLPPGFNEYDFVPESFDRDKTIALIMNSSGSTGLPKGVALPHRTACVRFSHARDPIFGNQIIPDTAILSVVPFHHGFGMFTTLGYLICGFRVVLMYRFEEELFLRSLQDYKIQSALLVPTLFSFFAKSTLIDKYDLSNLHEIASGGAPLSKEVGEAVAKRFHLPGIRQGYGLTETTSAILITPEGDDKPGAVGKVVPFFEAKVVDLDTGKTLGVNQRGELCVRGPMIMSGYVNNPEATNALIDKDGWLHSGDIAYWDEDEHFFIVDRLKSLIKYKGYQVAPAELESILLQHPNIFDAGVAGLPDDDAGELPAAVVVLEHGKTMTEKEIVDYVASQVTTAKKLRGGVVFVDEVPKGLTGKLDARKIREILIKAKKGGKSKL

Chain of Focal adhesion kinase 1 (Homo sapiens) (Q05397 whole entry, looked up): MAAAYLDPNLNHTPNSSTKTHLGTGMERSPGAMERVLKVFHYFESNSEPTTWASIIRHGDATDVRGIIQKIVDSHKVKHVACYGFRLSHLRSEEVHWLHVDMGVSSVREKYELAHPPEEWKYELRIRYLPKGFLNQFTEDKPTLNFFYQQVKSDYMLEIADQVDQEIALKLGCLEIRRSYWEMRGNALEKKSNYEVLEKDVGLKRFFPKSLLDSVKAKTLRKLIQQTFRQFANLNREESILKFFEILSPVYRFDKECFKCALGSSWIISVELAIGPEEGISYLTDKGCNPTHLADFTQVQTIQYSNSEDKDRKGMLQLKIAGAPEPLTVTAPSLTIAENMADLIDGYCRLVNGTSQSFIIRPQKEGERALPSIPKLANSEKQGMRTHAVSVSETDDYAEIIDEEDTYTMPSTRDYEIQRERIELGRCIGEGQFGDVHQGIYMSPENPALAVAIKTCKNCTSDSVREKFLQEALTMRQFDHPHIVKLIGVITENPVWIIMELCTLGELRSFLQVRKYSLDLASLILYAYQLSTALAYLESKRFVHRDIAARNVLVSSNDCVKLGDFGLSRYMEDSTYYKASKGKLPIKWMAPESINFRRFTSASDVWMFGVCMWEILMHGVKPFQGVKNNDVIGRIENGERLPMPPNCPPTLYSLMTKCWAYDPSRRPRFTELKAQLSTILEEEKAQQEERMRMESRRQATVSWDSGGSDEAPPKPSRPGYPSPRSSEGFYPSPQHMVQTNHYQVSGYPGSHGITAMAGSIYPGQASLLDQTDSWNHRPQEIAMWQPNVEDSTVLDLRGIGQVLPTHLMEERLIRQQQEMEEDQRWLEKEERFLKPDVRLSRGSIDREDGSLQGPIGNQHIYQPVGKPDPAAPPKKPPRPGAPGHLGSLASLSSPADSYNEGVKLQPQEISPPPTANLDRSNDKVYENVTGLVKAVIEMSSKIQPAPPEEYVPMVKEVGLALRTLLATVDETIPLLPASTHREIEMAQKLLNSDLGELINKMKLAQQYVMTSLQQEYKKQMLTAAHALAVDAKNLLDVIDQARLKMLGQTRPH
Chain of Follistatin (Homo sapiens) (P19883 whole entry, looked up): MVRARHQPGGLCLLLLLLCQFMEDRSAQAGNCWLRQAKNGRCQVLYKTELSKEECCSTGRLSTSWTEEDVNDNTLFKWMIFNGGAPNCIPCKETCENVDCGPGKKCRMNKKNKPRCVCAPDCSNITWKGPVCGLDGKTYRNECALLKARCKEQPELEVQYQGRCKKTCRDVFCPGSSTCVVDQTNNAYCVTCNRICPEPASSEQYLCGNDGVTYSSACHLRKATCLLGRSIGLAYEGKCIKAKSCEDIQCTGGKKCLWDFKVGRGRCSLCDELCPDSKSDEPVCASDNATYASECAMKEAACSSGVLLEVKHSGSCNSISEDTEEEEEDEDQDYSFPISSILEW
Chain of Fibroblast growth factor 2 (Homo sapiens) (P09038 whole entry, looked up): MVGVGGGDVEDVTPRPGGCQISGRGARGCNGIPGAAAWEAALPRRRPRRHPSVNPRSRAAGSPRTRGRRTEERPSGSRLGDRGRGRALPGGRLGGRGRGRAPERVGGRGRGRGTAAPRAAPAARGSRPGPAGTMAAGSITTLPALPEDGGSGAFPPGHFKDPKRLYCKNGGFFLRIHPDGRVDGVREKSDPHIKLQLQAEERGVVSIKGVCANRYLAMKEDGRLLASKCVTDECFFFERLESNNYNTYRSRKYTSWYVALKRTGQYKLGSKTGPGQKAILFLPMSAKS

| Structure (SMILES) | composite z-score [1] | composite z-score [2] | composite z-score [3] | composite z-score [4] | composite z-score [5] | composite z-score [6] | z-score [7] | composite z-score (Lefty1) | composite z-score [8] | z-score [9] |
| --- | --- | --- | --- | --- | --- | --- | --- | --- | --- | --- |
| C=CCNC(=O)[C@H]1[C@@H]2C(=O)O[C@@H](c3ccccc3)[C@@H](c3ccccc3)N2[C@@H](c2ccc(OCCO)cc2)[C@]12C(=O)N(C(=O)OCCOC)c1ccc(C#CC3=CCCCC3)cc12 | 1.56 | 1.2 | 0.485 | 0.968 | 1.17 | 1.25 | -0.615 | 0.949 | 1.17 | -1.77 (inactive) |
| CCCCCCCCCCC(O)C1C=CC2C(=O)NC(=O)C2N1Nc1ccccn1 (stereo not given) | 0.121 | 0.749 | 0.675 | 0.666 | -0.008 | -1.4 | 0.706 | -0.458 | 0.331 | -0.765 (inactive) |
| N#Cc1ccc(NN2C(C(O)c3ccccc3)C=CC3C(=O)N(c4ccccc4)C(=O)C32)cc1 (stereo not given) | 0.324 | 0.954 | 0.452 | -0.456 | 0.927 | -0.217 | 1.41 | -0.272 | 0.635 | 0.884 (inactive) |
| [N-]=[N+]=NCc1ccccc1C[C@@]1(C(=O)NCCN2CCOCC2)N=C(c2ccc(OCCCO)cc2)O[C@@H]1c1ccccc1CN=[N+]=[N-] | 2.12 | 1.21 | 0.366 | 0.973 | 1.45 | 0.672 | 1.08 | 0.785 | 0.59 | -1.36 (inactive) |
| COC(=O)C(CC#Cc1ccc2c(c1)[C@]1(C(=O)N2)[C@H](c2ccccc2OCCO)N2[C@H](c3ccccc3)[C@H](c3ccccc3)OC(=O)[C@H]2[C@@H]1C(=O)Nc1nc2ccccc2s1)C(=O)OC | 0.35 | 1.21 | 0.607 | 0.97 | 1.11 | 0.622 | -2.12 | 0.9 | 1.29 | -1.21 (inactive) |
| Cc1ccccc1C(O)C1C=CC2C(=O)N(C)C(=O)C2N1Nc1ccc([N+](=O)[O-])cc1[N+](=O)[O-] (stereo not given) | 0.509 | 1.27 | 0.646 | 1.02 | 0.674 | -0.38 | 0.668 | -0.167 | 0.913 | 0.147 (inactive) |
| C[C@@H]1ON(c2ccccc2)[C@H](c2ccccc2)[C@H]1C(=O)N1C(=O)OC[C@H]1Cc1ccccc1 | 0.39 | 0.569 | 0.507 | -0.178 | 0.586 | 0.375 | 2.24 | 0.675 | 0.237 | 0.549 (inactive) |
| COc1cc2c(cc1OC)CN(C(=O)[C@@H]1[C@H]3C(=O)O[C@H](c4ccccc4)[C@H](c4ccccc4)N3[C@H](c3ccc(O)cc3)[C@@]13C(=O)Nc1ccc(C#CCNC(N)=O)cc13)CC2 | 0.474 | 0.69 | 0.484 | 0.43 | 1.29 | 0.302 | -0.876 | 0.837 | 0.607 | 0.696 (inactive) |
| O=C1NC(=O)C2C1C=CC(C(O)CCc1ccccc1)N2Nc1ccccn1 (stereo not given) | -0.0572 | 0.495 | 0.318 | 0.415 | 0.269 | -0.157 | 0.681 | -0.139 | 0.589 | -1.13 (inactive) |
| COCCCNC(=O)[C@@H]1c2ccccc2C(=O)N(c2ccc(C)cn2)[C@H]1c1ccc(CO)cc1 | -0.346 | -1.11 | -1.24 | -1.04 | -1.25 | -2.41 | -0.758 | -1.03 | 0.0195 | 0.195 (inactive) |
| Cc1ccc(S[C@]2(C(=O)NCc3ccccc3)CC(=O)N(C3Cc4ccccc4C3)[C@@H]2c2ccc(CO)cc2I)cc1 | -1.12 | -0.621 | -0.17 | -0.151 | -0.328 | -0.244 | 1.24 | -0.582 | 0.146 | -1.26 (inactive) |
| O=[N+]([O-])c1ccc(C[n+]2ccc(-c3ccc(CO)cc3)cc2)o1 | 1.38 | 0.148 | 0.197 | -0.0943 | 1.34 | 0.59 | -0.93 | 0.362 | 1.17 | -0.208 (inactive) |
| CCCCC(=C=CC[C@H](O)c1ccccc1OCCO)C[C@H](O)c1ccccn1 | 0.299 | 0.0909 | -0.255 | -0.196 | 1.29 | 1.37 | 0.717 | 1.15 | 0.458 | -0.109 (inactive) |
| CC[C@@H]1[C@@H]2C3C(=O)N(CC)C(=O)C3CC(=O)[C@@H]2[C@H](c2ccc(C)cc2)N1S(=O)(=O)c1ccc(C)cc1 (stereo not given in full) | 0.189 | 1.2 | 0.381 | -0.826 | 0.573 | -0.415 | -0.0765 | 0.417 | 0.519 | 1.46 (inactive) |
| CC(C)c1ccc(NN2C(C(O)c3cccs3)C=CC3C(=O)N(c4ccccc4)C(=O)C32)cc1 (stereo not given) | 0.548 | 1.24 | 0.814 | 1.03 | 0.963 | -0.737 | -1.13 | 0.0247 | 1.06 | -0.893 (inactive) |
| COCCOC(=O)N1C(=O)[C@@]2(c3cc(C#CC4(O)CCCCCC4)ccc31)[C@H](C(=O)N1CCc3cc(OC)c(OC)cc3C1)[C@H]1C(=O)O[C@H](c3ccccc3)[C@H](c3ccccc3)N1[C@@H]2c1ccccc1OCCO | 1.07 | 1.17 | 0.32 | 0.608 | 1.36 | 1.48 | -0.651 | 1.28 | 0.859 | -1.72 (inactive) |
| CC(C)C[C@@H]1NC(=O)[C@@H]2C[C@H](C(=O)NCc3ccc(F)cc3)[C@H](c3ccc(O)cc3)N2C1=O | 2.13 | 0.0885 | 0.317 | 0.248 | 1.34 | 1.91 | 0.634 | 0.689 | -0.299 | -0.0763 (inactive) |
| C=C(C(=O)CC[C@H](OC(=O)c1cccnc1)c1ccc(OCCO)cc1)C(C)C | 0.423 | 0.54 | 0.091 | 0.917 | 1.05 | 0.859 | 0.531 | 1.31 | -0.052 | -2.26 (inactive) |
| CCCCC=C[C@@H](NC(=O)CCc1ccccc1)c1ccccc1 | 0.838 | 1.2 | 0.507 | 0.939 | 0.361 | 0.362 | -2.3 | -0.0782 | 1.07 | 1.08 (inactive) |
| C[C@]12C(=O)N(CCCCCO)[C@@H]3C(=O)N(c4ccc(Cl)cc4)CC=CC31O[C@@H]1/C=C\CCCOC(=O)C12 (stereo not given in full) | -0.39 | -0.711 | -0.83 | -1.47 | -0.271 | -1.27 | 0.428 | -0.431 | -1.31 | -0.576 (inactive) |
| CC(C)(C)OC(=O)CC[C@@]1(C(=O)N2CCCCC2)N=C(c2ccc(OCCCO)cc2)O[C@@H]1c1ccccc1CN=[N+]=[N-] | 3.24 | 1.21 | 1.26 | 1.03 | 1.04 | 0.0627 | 1.58 | 0.0215 | 1.35 | -0.931 (inactive) |
| CCCNC(=O)[C@@H]1c2ccccc2C(=O)N(CC23CC4CC(CC(C4)C2)C3)[C@H]1c1ccc(CO)cc1 | 0.618 | 1.23 | 0.734 | 0.957 | 1.34 | 0.871 | -1.17 | 0.798 | 0.562 | 0.411 (inactive) |
| COCCOC(=O)N1C(=O)[C@@]2(c3cc(C#CCCO)ccc31)[C@H](c1ccc(OCCO)cc1)N1[C@H](c3ccccc3)[C@H](c3ccccc3)OC(=O)[C@H]1[C@@H]2C(=O)N1CCc2cc(OC)c(OC)cc2C1 | 1.2 | 1.19 | 0.81 | 0.249 | 1.22 | 1.11 | -0.633 | 1.08 | 0.0877 | -0.856 (inactive) |
| O=C1NC(=O)C2C1C=CC(C(O)c1ccc(-c3ccccc3)s1)N2Nc1ccccn1 (stereo not given) | 0.322 | 0.642 | 0.0118 | 0.347 | 0.689 | 0.0993 | 0.291 | 0.0042 | 0.807 | -0.86 (inactive) |
| CC(C)C[C@@H]1NC(=O)[C@@]23C(=O)N[C@@H](Cc4ccccc4)C2[C@H](C)[C@@]2(C)O[C@H]2C3/C=C/C/C=C\CNC(=O)[C@@H]2CCCN2C1=O (stereo not given in full) | 0.886 | -1.05 | -0.0278 | -0.94 | 0.368 | 0.392 | 0.579 | 0.571 | -0.299 | 0.0046 (inactive) |
| NC(=O)[C@@H]1[C@H]2C(=O)O[C@H](c3ccccc3)[C@H](c3ccccc3)N2[C@H](c2ccccc2OCCO)[C@@]12C(=O)Nc1ccc(C#CCCO)cc12 | 0.553 | -0.464 | 0.155 | 0.947 | -0.0704 | -0.455 | 0.669 | -0.128 | 0.335 | 1 (inactive) |
| CN(C)CCCN1C(=O)[C@@]2(Cc3ccccc31)c1ccccc1C(=O)N(Cc1ccccc1)[C@H]2c1ccc(CO)cc1 | -0.201 | -0.153 | -0.0553 | 0.385 | 0.375 | 0.144 | -0.548 | 0.122 | 0.111 | 1.09 (inactive) |
| COCCOC(=O)N1C(=O)[C@@]2(c3cc(C#CC4(O)CCCCCC4)ccc31)[C@H](C(=O)N1CCN(c3ncccn3)CC1)[C@H]1C(=O)O[C@H](c3ccccc3)[C@H](c3ccccc3)N1[C@@H]2c1ccc(O)cc1 | 1.47 | 1.19 | 0.206 | 0.676 | 0.91 | 0.35 | -0.328 | 0.354 | 1.04 | -1.46 (inactive) |
| CCOC(=O)C1=CC[C@@H](c2ccccc2)N(S(=O)(=O)c2ccc(C)cc2)[C@H]1C=C(C)C | 0.875 | 1.22 | 0.503 | 0.911 | 0.97 | 0.481 | 2.58 | 0.811 | 0.546 | 2.12 (inactive) |
| O=C1O[C@H](c2ccccc2)[C@H](c2ccccc2)N2[C@H]1[C@@H](C(=O)N1CCN(c3ncccn3)CC1)[C@]1(C(=O)Nc3ccc(C#CCCO)cc31)[C@H]2c1ccc(OCCO)cc1 | 2.06 | 1.2 | 0.372 | 0.934 | 1.36 | 0.597 | -0.756 | 1.57 | 0.772 | -0.713 (inactive) |
